KLF5 inh = kruppel-like factor 5 inhibition. DLD-1 KLF5 promoter-luciferase reporter, luminescence. hit rate 0.23% among 290,000. AID 1700. inhibition, % at 5 µM;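 active means inhibition above a per-plate limit of that plate's mean compound inhibition plus 3 SD, cut at about 60% in these data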;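 further: higher means less KLF5 promoter-driven luciferase light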
BaF3 parental = counter-screen for JAK2V617F inhibitors: parental Ba/F3 viability inhibitors. CellTiter-Glo ATP luminescence. inhibition, % at 5.6 µM. hit rate 1.1% among 220,000. AID 1486;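 active means inhibition above a per-campaign cutoff, the mean inhibition of all tested compounds plus 3 SD, cut at about 27% in these data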
Ba/F3 V617F tox = lowers viability of Ba/F3 cells expressing EpoR and JAK2V617F; inhibition, % at 5.6 µM; ATP luminescence; hit rate 1.1% among 220,000;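 active means inhibition above the campaign mean plus 3 SD over all tested compounds, cut at about 24% in these data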;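 further: cytokine-independent growth of Ba/F3 cells driven by EpoR plus mutant JAK2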
APP 5UTR inh = APP translation inhibition. SH-SY5Y APP 5'UTR-luciferase reporter, luminescence. inhibition, % at 2 µM. hit rate 0.82% among 190,000. AID 1285;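 active means inhibition above a set limit, derived from the sample mean plus 3 SD, cut at about 45% in these data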
aSyn UTR inh = 5' untranslated region of α-synuclein, MLPCN primary screen | alpha-synuclein 5'UTR reporter, inhibitor activity | inhibition, % (tested at 7.5 µM) | hit rate 0.82% among 300,000; in the data active means inhibition above about 60%;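 further: H4 neuroglioblastoma cells stably carrying SNCA 5'UTR luciferase fusion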
IEC-6 cytotox = IEC-6 cytotoxicity, counter-screen for KLF5 inhibitors | luminescence viability | inhibition, % at 5 µM | hit rate 0.78% among 290,000 | AID 1825; in the data active means inhibition above about 22%
Hits are given with their value; 0 = inactive; - = no result shown. The list is not random: actives were taken first. Their share in the collection is about 2.2%.

SMILES	KLF5 inh	BaF3 parental	Ba/F3 V617F tox	APP 5UTR inh	aSyn UTR inh	IEC-6 cytotox
O=C(C[n+]1cc(-c2ccc(Br)cc2)n2c1CCCCC2)c1ccccc1	0	49	38	0	0	0
COc1ccc(S(=O)(=O)N(C)CC(=O)Nc2cccc(C(C)=O)c2)cc1Cl	0	0	0	-	0	0
COc1cc(C(=O)ONC(=O)c2ccc(OC(F)F)cc2)cc(OC)c1OC	0	-	-	-	0	0
N#Cc1c(-c2ccccc2)nc(-c2ccncc2)[nH]c1=O	0	0	0	69	0	0
COc1ccc(C(=O)N2CCN(C3CCCCC3)CC2)cc1OC	0	-	-	-	0	0
Cc1c(NC(=O)c2cc3nc(-c4ccc(Cl)cc4)cc(C(F)(F)F)n3n2)c(=O)n(-c2ccccc2)n1C	0	0	0	0	0	0
CS(=O)c1nc(-c2ccc(Br)cc2)cc(-c2ccccc2)c1C#N (configuration not stated)	0	0	0	94	120	0
CCOc1ccc(S(=O)(=O)N2c3ccccc3CC2C)cc1 (configuration not stated)	0	75.6	77.0	93.7	92.6	67.0
CCCCCCCCCCCCCCCC[N+](C)(C)CC	-	-	-	-	101	-
C/C(=N/NC(=O)c1ccccn1)c1ccc(O)cc1	0	0	0	-	0	0
Cc1ccc(C(=O)NCC(=O)OC(C)C(=O)Nc2ccc(N(C)C)cc2)s1 (configuration not stated)	0	0	0	0	0	0
Oc1oc(-c2ccco2)nc1C=Nc1cccc(Cl)c1	0	0	0	0	0	0
O=C1/C(=C/c2cccnc2)CC/C1=C\c1cccnc1	0	0	0	0	0	0
Cc1oc(-c2ccccc2)nc1CS(=O)CC(=O)NC1CCCC1 (configuration not stated)	0	-	-	-	0	0
Oc1ccc(/C=N/Nc2ccnc3cc(Cl)ccc23)cc1O	0	52	85	-	0	0
CC(NCc1ccc(S(N)(=O)=O)cc1)C(=O)Nc1cccc(Cl)c1 (configuration not stated)	0	0	0	-	0	0
CC(/C=N/NC(=O)c1ccccc1C)=C\c1ccccc1	-	-	-	-	0	-
CCn1c(=O)c2ccccc2n2c(SCC(=O)N3CCc4ccccc4C3)nnc12	0	0	0	0	0	0
CCCCC(=O)NC(c1cccs1)c1cc(Cl)c2cccnc2c1O (configuration not stated)	0	0	0	72.5	80.3	0
O=C(Nc1nc2ccc(F)cc2s1)c1ccc(N2CCCC2=O)cc1	-	-	-	-	0	-
O=[N+]([O-])c1cc2c(cc1/C=N\NS(=O)(=O)c1ccccc1)OCO2	0	0	0	0	0	0
Cc1ccc(-n2nc3c(N4CCC(C(=O)NCc5ccccc5C)CC4)nnc(C)c3c2C)cc1	0	-	-	-	0	0
CNc1nc(N/N=C/c2cc3c(cc2[N+](=O)[O-])OCO3)nc(Nc2ccccc2)n1	0	0	0	0	74	0
N#CC[n+]1cc(-c2ccc(Cl)cc2)n2c1CCC2	0	0	0	0	0	0
COc1ccc(Nc2nc(N)c([N+](=O)[O-])c(NC3CCCCC3)n2)cc1	0	-	-	-	62	0
SMILES	KLF5 inh	BaF3 parental	Ba/F3 V617F tox	APP 5UTR inh	aSyn UTR inh	IEC-6 cytotox
Oc1ccc(/C=N/Nc2nc(N3CCCCCC3)nc(N3CCCCCC3)n2)c(O)c1	0	34	47	0	0	0
COCCn1c(SCC(=O)/C=C2\N(C)c3ccccc3C2(C)C)nnc1-c1ccncc1	0	33.8	31.9	0	0	0
Cc1cc(C[n+]2ccccc2)c2nsnc2c1	0	59	59	0	0	0
COc1cc(-c2noc(C)c2/C=C/c2ccc(C(=O)O)cc2)cc(OC)c1OC	0	-	-	-	0	0
COc1ccc(OC)c(Nc2cc(C)c3ccccc3n2)c1	65	-	-	-	0	0
CCOC(=O)C(=CNc1cc(C(F)(F)F)ccc1N1CCOCC1)C(=O)OCC	0	0	0	-	0	0
Cc1cc(C)cc(NC(=O)Nc2ccc(-n3ccc(C(F)(F)F)n3)cc2)c1	0	0	0	-	0	0
COc1ccc(/C=N/NC(=O)CN(C)C(=O)OCc2ccccc2)cc1OC	0	-	-	-	0	0
COc1ccc(NC(=O)CN2C(=O)CSC(C)C2=O)c(OC)c1 (configuration not stated)	0	30	0	0	0	0
COc1ccc(C(=O)Nn2c(SCC(=O)NCc3ccccc3)nc3ccccc3c2=O)cc1	0	0	0	0	77	0
CN1/C(=C\C(=O)CN2C(=O)NC3(CCCCCC3)C2=O)C(C)(C)c2ccccc21	0	46.4	41.3	0	0	0
Cc1cc(C)c2nc(C)cc(N/N=C/c3ccc(O)cc3)c2c1	0	-	-	-	112	0
O=C(c1cc([N+](=O)[O-])ccc1N1CCOCC1)N1CCN(c2ccc([N+](=O)[O-])cc2)CC1	-	-	-	-	0	-
COc1ccc(NC(=S)Nc2ccc(Oc3ccccc3)cc2)cc1	0	0	0	0	0	0
CN1/C(=C\C(=O)COC(=O)CNC(=O)c2ccc3ccccc3c2)C(C)(C)c2ccccc21	0	34	0	0	0	0
CC(=O)Nc1ccc(S(=O)(=O)N(C)CC(=O)OCC(=O)NCc2ccco2)cc1	-	-	-	-	0	-
Cc1cc(C)c(NC(=O)CSc2nnc(CN3CCOCC3)n2C)c(C)c1	0	-	-	-	0	0
CC(C)C(=O)Nc1cccc(C(=O)Nc2ccc(S(=O)(=O)Nc3nccs3)cc2)c1	0	-	-	-	0	0
COc1c(OC2OC(C(=O)O)C(O)C(O)C2O)cc(O)c2c(=O)cc(-c3ccccc3)oc12 (configuration not stated)	0	29	0	0	0	0
Cc1ccc(C(=O)Oc2ccc(-c3nnco3)cc2)o1	-	-	-	-	0	-
CC#CC[N+](C)(C)CCCCCCCCCCCC	0	81	101	0	0	24
Cc1onc(-c2ccccc2Cl)c1C(=O)N1CCN(c2cccc(Cl)c2)CC1	-	-	-	0	67	-
CC(=O)c1cccc(N(C(=O)Cn2nnc3ccccc32)C(C(=O)NCC2CCCO2)c2ccc(N3CCOCC3)cc2)c1 (configuration not stated)	0	0	0	0	0	0
CCN(c1nc(N)c(C(=O)N=C(N)N)nc1Cl)C(C)C	-	-	-	-	0	-
CN(C)/C=N/C1=C(C#N)C(c2cccs2)c2ccc3ccccc3c2O1 (configuration not stated)	0	0	0	92	-	0
SMILES	KLF5 inh	BaF3 parental	Ba/F3 V617F tox	APP 5UTR inh	aSyn UTR inh	IEC-6 cytotox
O=C(C[n+]1cc(-c2ccccc2)n2c1CCC2)N1c2ccccc2Sc2ccccc21	0	0	0	0	0	0
CC1CCCCN1S(=O)(=O)c1ccc2[nH]c(=O)cc(C(=O)NCCCN3CCCCCC3)c2c1 (configuration not stated)	0	-	-	-	0	0
O=C(CCc1nc2ccccc2s1)OCC(=O)c1ccc[nH]1	0	0	0	0	0	0
O=C(CNC(=O)c1ccc(Cl)cc1)NC(CO)c1ccccc1 (configuration not stated)	0	-	-	-	0	0
COc1ccc(NC(=O)c2ccc([N+](=O)[O-])cc2[N+](=O)[O-])c(OC)c1	0	0	0	0	0	0
CCN1/C(=C/C=C/c2oc3ccc4ccccc4c3[n+]2CC)Oc2ccc3ccccc3c21	0	68	101	54	92	0
O=S(=O)(c1cccnc1)N1CCn2cccc2C1c1ccccc1F (configuration not stated)	-	-	-	-	0	-

Bioassay records as filed in PubChem.
